From PubChem BioAssay (EPA / NIEHS)
Results filed as inconclusive are left out. Active and inactive are the calls of the source. Rule for the calls, unless noted: active = hit-call score of the fitted dose curve at least 0.9, where 1 is the maximum; inactive = score below 0.9.

Key:
[1] = APR_HepG2_CellCycleArrest_1hr: Apredica 1-hour HepG2 Assay for Cell Cycle Arrest (AID 2282666); conditions: high-content imaging, actives raise or lower the signal
Summary of the method: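 HepG2 cells exposed for 1 h to 0.39–200 uM compound (0.5% DMSO). Fixed, Hoechst-stained nuclei imaged by ArrayScan; DNA content quantified by Cell Cycle analysis; bidirectional fit against DMSO.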

[2] = ACEA_ER_80hr: ACEA Biosciences xCELLigence Real-Time Cell Analysis on Estrogen Receptor Agonism for Proliferation (AID 2282667; active = hit-call score of the fitted dose curve at least 0.9, where 1 is the maximum); conditions: T47D proliferation, impedance (xCELLigence), 80 h
Summary of the method: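 Real-time impedance growth kinetics of human T-47D breast cells read 80 h after dosing, gain-of-signal fitted relative to DMSO. Compounds: 1:4 serial series, top final concentration 100 uM, n = 2.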

[3] = APR_HepG2_CellLoss_1hr: Apredica 1-hour HepG2 Assay for Cell Loss (AID 2282668); conditions: high-content imaging;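 note: curves fitted both ways against DMSO so gain or loss of cells counts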
Summary of the method: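 HepG2 cells were treated for 1 h with compound at 0.39–200 uM, in duplicate, in 0.5% DMSO. After formaldehyde fixation, Hoechst 33342-stained nuclei were imaged on an ArrayScan to count cells. Data were fitted bidirectionally versus DMSO.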

[4] = APR_HepG2_NuclearSize_1hr: Apredica 1-hour HepG2 Assay for Nuclear Size (AID 2282670); conditions: high-content imaging, actives raise or lower the signal
Summary of the method: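 HepG2 cells dosed 1 hr with 0.39–200 uM compound (0.5% DMSO), formaldehyde-fixed, Hoechst 33342-stained and imaged at 20x; nuclear diameter from nuclear stain, fitted bidirectionally against DMSO.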

[5] = APR_HepG2_p53Act_1hr: Apredica 1-hour HepG2 Assay for p53 Activation (AID 2282671); conditions: high-content imaging, actives raise or lower the signal
Summary of the method: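 HepG2 cells treated 1 h with compound at 0.39–200 uM (10 concentrations, duplicate) in 0.5% DMSO. Formaldehyde-fixed, permeabilised cells immunostained for p53 with Hoechst 33342; high-content imaging, bidirectional fit versus DMSO.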

[6] = APR_HepG2_MitoticArrest_1hr: Apredica 1-hour HepG2 Assay for Mitotic Arrest (AID 2282672); conditions: high-content imaging, actives raise or lower the signal
Summary of the method: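 HepG2 cells exposed 1 hr to compounds at 0.39–200 uM (0.5% v/v DMSO final), then fixed in 3.7% formaldehyde and immunostained for phospho-histone H3 with Hoechst 33342. Mitotic arrest scored by automated fluorescence imaging, fitted bidirectionally versus DMSO.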

[7] = APR_HepG2_MitoMass_1hr: Apredica 1-hour HepG2 Assay for Mitochondrial Mass (AID 2282674); conditions: high-content imaging, actives raise or lower the signal
Summary of the method: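 HepG2 cells dosed 1 hr with 0.39-200 uM compound (0.5% DMSO), duplicate wells. Mitochondria stained with 250 nM MitoTracker Red CMXRos for 30 min before formaldehyde fixation, imaged at 20x by ArrayScan; bidirectional fit versus DMSO.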

[8] = APR_HepG2_StressKinase_1hr: Apredica 1-hour HepG2 Assay for Stress Kinase (AID 2282906); conditions: HepG2 stress kinase (phospho-c-Jun) imaging, actives raise or lower the signal
Summary of the method: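 HepG2 cells dosed 0.39-200 uM (0.5% DMSO) for 1 h, then formaldehyde-fixed. Stress kinase read by phospho-c-Jun immunofluorescence using high-content imaging; bidirectional fit vs DMSO.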

[9] = APR_HepG2_NuclearSize_24hr: Apredica 24-hour HepG2 Assay for Nuclear Size (AID 2282907); conditions: high-content imaging, actives raise or lower the signal
Summary of the method: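 HepG2 cells exposed 24 h to compounds at 0.39–200 uM (0.5% DMSO), fixed, Hoechst 33342 stained and imaged at 20x; nuclear diameter measured by automated image analysis, fitted bidirectionally against DMSO controls.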

[10] = APR_HepG2_CellLoss_24hr: Apredica 24-hour HepG2 Assay for Cell Loss (AID 2282908); conditions: high-content imaging
Summary of the method: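 HepG2 cells exposed 24 hr to 0.39–200 uM compound in duplicate at 0.5% v/v final DMSO. Cells fixed in 3.7% formaldehyde and Hoechst 33342-stained. Cell number came from nuclear imaging at 20x. Bidirectional fit versus DMSO.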

[11] = APR_HepG2_MicrotubuleCSK_24hr: Apredica 24-hour HepG2 Assay for Microtubule CSK Stabilty (AID 2282909); conditions: HepG2 microtubule cytoskeleton imaging, actives raise or lower the signal
Summary of the method: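 HepG2 cells were treated 24 hr with compound at 0.39–200 uM in duplicate (0.5% DMSO final), then fixed and permeabilized. Alpha-tubulin immunofluorescence was imaged by high-content microscopy, with bidirectional fitting against DMSO and taxol as positive control.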

[12] = APR_HepG2_MitoticArrest_24hr: Apredica 24-hour HepG2 Assay for Mitotic Arrest (AID 2282910); conditions: high-content imaging, actives raise or lower the signal
Summary of the method: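 Compounds are dosed onto HepG2 cells across ten concentrations up to 200 uM for 24 hr. Cells are then fixed in 3.7% formaldehyde, permeabilised, and labelled for phospho-histone H3 and nuclei; images are scored by cell cycle analysis and fitted bidirectionally relative to DMSO.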

[13] = APR_HepG2_MitoMembPot_24hr: Apredica 24-hour HepG2 Assay for Mitochondrial Membrane Potential (AID 2282911); conditions: imaging, actives raise or lower the signal
Summary of the method: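 Mitochondrial membrane potential imaged via MitoTracker Red CMXRos (250 nM, 30 min pre-fixation) in fixed HepG2 cells with Hoechst nuclear identification. Ten concentrations 0.39–200 uM, 24 h treatment, 0.5% DMSO; CCCP as positive control.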

[14] = APR_HepG2_MitoMass_24hr: Apredica 24-hour HepG2 Assay for Mitochondrial Mass (AID 2282912); conditions: high-content imaging, actives raise or lower the signal
Summary of the method: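 HepG2 cells exposed 24 hr to 0.39–200 uM compound, 0.5% v/v DMSO, in duplicate. Stained before fixation with 250 nM MitoTracker Red CMXRos for 30 min, then imaged at 20x with Hoechst nuclei. Fitted in both directions against DMSO.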

[15] = APR_HepG2_p53Act_24hr: Apredica 24-hour HepG2 Assay for p53 Activation (AID 2282913); conditions: high-content imaging, actives raise or lower the signal;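 note: p53 protein immunofluorescence averaged per cell in HepG2 with Hoechst nuclei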
Summary of the method: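 Fluorescence imaging of formaldehyde-fixed HepG2 cells labelled for p53 and with Hoechst, 24 h after dosing (0.39–200 uM, duplicate wells, 0.5% v/v DMSO). Signal fitted in both directions relative to DMSO.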

[16] = APR_HepG2_CellCycleArrest_72hr: Apredica 72-hour HepG2 Assay for Cell Cycle Arrest (AID 2282914); conditions: high-content imaging, actives raise or lower the signal
Summary of the method: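 Read-out: nuclear DNA content from Hoechst 33342 high-content imaging (20x, six fields/well) after 3.7% formaldehyde fixation, fitted bidirectionally against DMSO. Treatment was 72 h in HepG2, ten concentrations 0.39–200 uM, duplicate, 0.5% DMSO.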

[17] = APR_HepG2_MicrotubuleCSK_1hr: Apredica 1-hour HepG2 Assay for Microtubule CSK Stabilty (AID 2282669); conditions: HepG2 microtubule cytoskeleton imaging, actives raise or lower the signal
Summary of the method: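 HepG2 cells exposed 1 h to 0.39–200 uM compound (0.5% DMSO, duplicates), then formaldehyde-fixed, permeabilized and immunostained for alpha-tubulin with Hoechst nuclei. Imaged by ArrayScan high-content analysis; bidirectional fit versus DMSO.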

[18] = APR_HepG2_P-H2AX_1hr: Apredica 1-hour HepG2 Assay for H2AX Phosphorylation (AID 2282673); conditions: high-content imaging, actives raise or lower the signal
Summary of the method: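 HepG2 dosed 1 hr at 0.39-200 uM (0.5% DMSO final), duplicate. Fixed in 3.7% formaldehyde, Triton permeabilized, immunostained for phospho-histone H2A.x (1:200) with Hoechst 33342; ArrayScan 20x imaging, bidirectional fit vs DMSO.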

[19] = APR_HepG2_CellCycleArrest_24hr: Apredica 24-hour HepG2 Assay for Cell Cycle Arrest (AID 2282905); conditions: imaging, actives raise or lower the signal;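 note: cell cycle arrest scored as ratio of 2N to 4N nuclear DNA content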
Summary of the method: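 Compounds at 0.39–200 uM (0.5% DMSO) for 24 h, then fixed and Hoechst 33342 stained. Cell-cycle analysis of nuclear DNA content by high-content imaging, fitted bidirectionally versus DMSO.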

[20] = APR_HepG2_MitoMembPot_1hr: Apredica 1-hour HepG2 Assay for Mitochondrial Membrane Potential (AID 2282675); conditions: imaging, actives raise or lower the signal
Summary of the method: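 HepG2 cells dosed 1 hour with 0.39–200 uM compound in duplicate, 0.5% DMSO final. MitoTracker Red CMXRos (250 nM, 30 min) loaded before formaldehyde fixation; fluorescence quantified by high-content imaging, bidirectional fitting versus DMSO.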

Measured: AC50

CCN(CC)c1nc(C)cc(OP(=S)(OC)OC)n1
inactive: [1] | [2] | [3] | [4] | [5] | [6] | [7] | [8] | [9] | [10] | [11] | [12] | [13] | [14] | [15] | [16]

CCCCC(C#N)(Cn1cncn1)c1ccc(Cl)cc1 (configuration not stated)
inactive: [1] | [2] | [3] | [17] | [4] | [5] | [6] | [18] | [7] | [19] | [8] | [9] | [10] | [11] | [12] | [13] | [14] | [15] | [16]

CC(C)=CC1C(C(=O)OCc2coc(Cc3ccccc3)c2)C1(C)C (configuration not stated)
active: [20] 98.4 µM | [13] 100 µM | [16] 31.7 µM
inactive: [1] | [2] | [3] | [17] | [4] | [7] | [8] | [9] | [10] | [11] | [12] | [14]

CCN(CC)C(=O)C(C)Oc1cccc2ccccc12 (configuration not stated)
active: [16] 106 µM
inactive: [1] | [2] | [3] | [4] | [5] | [6] | [18] | [7] | [20] | [19] | [8] | [9] | [10] | [11] | [12] | [13] | [14] | [15]

Cc1c(COC(=O)[C@@H]2[C@H](/C=C(\Cl)C(F)(F)F)C2(C)C)cccc1-c1ccccc1
inactive: [1] | [2] | [3] | [17] | [4] | [5] | [6] | [18] | [7] | [20] | [8] | [9] | [10] | [11] | [12] | [13] | [14] | [15] | [16]

CCOc1nc(C(Cl)(Cl)Cl)ns1
inactive: [1] | [2] | [3] | [4] | [5] | [6] | [7] | [20] | [8] | [9] | [10] | [11] | [12] | [13] | [14] | [15] | [16]

CCOC(=O)C(C)OC(=O)c1cc(Oc2ccc(C(F)(F)F)cc2Cl)ccc1[N+](=O)[O-] (configuration not stated)
inactive: [1] | [2] | [3] | [17] | [4] | [5] | [7] | [20] | [8] | [9] | [10] | [11] | [12] | [13] | [14] | [15] | [16]
